Hit rate of the full screen: of about 21,000 compounds, fewer than 10 showed an effect of 50% or more. A selection follows. Potency and affinity values are given separately.
What follows are molecules tested on Acinetobacter baumannii. Settings: Concentration 300 ug.mL-1; ASSAY_TEST Inhibition of Bacterial Growth; detection method Absorption (OD600); MEDIA CAMHB; plate type 384well; NBS; CORNING #3640; time 18 hr.

Row | SMILES | Inhibition [%]
1 | NS(=O)(=O)N1CCCNCC1 | 17.02
2 | CCN(CC)C(=O)NCC[S+]([O-])C(C)(C)C (stereo not drawn) | 4.98
3 | CN(CCc1ccc(Br)cc1)C(=O)CCCN | 4.12
4 | CNC(=O)c1c(C)cccc1NCCCOC | 4.81
5 | COc1ccc(OCCCC(=O)NCCN(C)C)cc1 | 9.28
6 | COCCN1CCCN(C(=O)C(C)C)CC1 | -1.05
7 | O=C1CN(C(=O)c2ccn(-c3ccccc3)n2)CCN1 | 1.11
8 | NC1CCN(CC(=O)N2CCOCC2)CC1 | 3.07
9 | CC(O)(CN)C(F)(F)F (stereo not drawn) | -3.1
10 | CC(N)CCNS(=O)(=O)c1ccccc1 (stereo not drawn) | 10.98
11 | NCC(=O)NCc1ccncc1 | 9.5
12 | O=C(Nc1cccc(CN2CCCC2=O)c1)C1CC1 | 1.2
13 | CC(C)CCNC(=O)CCn1cc(Br)ccc1=O | 8.21
14 | COc1ccc(C(=O)NCC2(C)COC2)c(F)c1F | 4.61
15 | CO[C@@H]1CN[C@@H](c2nc(C)no2)C1 | -0.59
16 | COCc1cccc(-c2nc(C3CCOC3)no2)n1 (stereo not drawn) | 9.25
17 | Cc1cc(=O)cc(C(=O)N2CCCC(C)(C#N)C2)o1 (stereo not drawn) | 0.52
18 | CN(CCCS(C)(=O)=O)CC1CCN(CCO)CC1 | 0.5
19 | O=C(c1cncc(F)c1)N1CC(N2CCCCC2)C1 | 2.2
20 | CN(CC1CCOCC1)C(=O)NCc1ccco1 | 4.16
21 | Cn1ccnc1CN(Cc1ccc(CO)o1)C1CC1 | 10.44
22 | Cc1nc(C(C)(C)N)sc1C | 11.05
23 | Nc1nc(CCCNC(=O)Cc2ccsc2)cs1 | 10.16

Row | SMILES | Inhibition [%]
24 | Cn1nnnc1SCc1cc(Cl)c2c(c1)OCCO2 | 3.66
25 | O=S(=O)(c1ccco1)N1CCOCc2ccccc21 | 6.19
26 | N#Cc1ccc(OCC(O)CN2CCSCC2)cc1 (stereo not drawn) | 10.14
27 | Cc1cccc(C2NCCNC2=O)c1 (stereo not drawn) | 12.66
28 | COCCN(Cc1cnn(C)c1)C(=O)C1CCNC1 (stereo not drawn) | 2.42
29 | CN1CCN(C(C)(C)CNC(=O)Nc2cn[nH]c2)CC1 | -0.91
30 | O=C(NCCCOC(F)F)NCc1ccc(Br)o1 | 3.72
31 | O=C(NC1CCCOc2ccc(F)cc21)c1c[nH]nn1 (stereo not drawn) | 8.95
32 | COC(=O)CN1CCN(C(=O)N(C)C)CC1 | 20.07
33 | COc1ccc(SCC(=O)NC2CCN(C)CC2)cc1 | 2.47
34 | COCCN(C)C[C@@H]1CN(C(=O)C2CCC2)C[C@@H]1CO | 6.32
35 | CN(CCS(=O)(=O)c1ccc(Cl)cc1)CC(=O)N(C)C | -3.7
36 | CSCC(=O)NC1CCCC1 | 5.49
37 | CCS(=O)(=O)NCCCNS(=O)(=O)c1ccc(C)cc1 | 0.89
38 | COc1ccc(Cl)cc1NC(=O)NC1CCS(=O)(=O)C1 (stereo not drawn) | 6.86
39 | O=C(Nc1ccc(NC(=O)C2CC2)nc1)c1ccsc1 | 12.11
40 | COCCOCC(=O)N(C)C(C)c1ccncn1 (stereo not drawn) | 0.44
41 | CCN(C(=O)CN1CCNC(=O)C1)c1ccc(F)cc1 | 7.47
42 | CNC[C@@H]1C[C@@H](O)CN1 | 4.99
43 | CC(C)c1noc(CN2CCSCC2)n1 | 17.17
44 | Cc1ccc(C(CN)N2CCOCC2)o1 (stereo not drawn) | 1.38
45 | CCc1nc(CNCC2CCN(CCO)CC2)no1 | 11.72
46 | CCN(CC)C(C)CNC(=O)c1csc(NC(C)=O)n1 (stereo not drawn) | 5.75

Row | SMILES | Inhibition [%]
47 | COCC(=O)Nc1ccc(-n2cccn2)nc1 | -2.46
48 | CCC(C)(CO)NC(=O)c1sc(COC)nc1C (stereo not drawn) | 6.56
49 | CCC(N)C(=O)N1CCOCC1 (stereo not drawn) | 3.92
50 | CC[C@H](N)C(=O)N1CC(Oc2c(C)cccc2C)C1 | 6.21
51 | O=C(NC1CCCOC1)c1ccc2c(c1)OCCO2 (stereo not drawn) | 9.3
52 | CCCN1CCC(N2CCC(C(N)=O)CC2)CC1 | -0.38
53 | NC1CCN(Cc2ccc(F)c(F)c2)CC1 | 10.51
54 | COc1cn(-c2ccccc2)nc1C(=O)NCC(C)C | 12.56
55 | c1cncc(N2CCCCC2)c1 | 8.5
56 | Cc1cc(CN)n(C)n1 | 8.01
57 | Cc1nc(CC(=O)NCC(C)n2ccnc2)cs1 (stereo not drawn) | 5.87
58 | CCc1noc(C(C)NC(=O)c2cccnc2C)n1 (stereo not drawn) | 6.44
59 | COc1c(F)cccc1CN1C[C@H](O)[C@@H](N(C)C)C1 | 9.85
60 | CC(C)(C)OC(=O)c1ncccc1N | 5.28
61 | CCC(=O)c1ccc(CN)cc1 | 12.11
62 | CSCC(=O)Nc1ccc(C(=O)NCC(F)(F)F)cc1 | 10.77
63 | CC(=O)N1CCN(CCNC(=O)c2cc(Br)c[nH]2)CC1 | 4.86
64 | CNC(=O)C(C)(C)Oc1cccc(Cl)c1 | 6.59
65 | O=C(C1CCC1)N(Cc1ccccn1)C1CC1 | 0.99
66 | Cc1nccn1CC(=O)Nc1ccnn1C | 1.95
67 | CN(C)c1cc(CN)ccn1 | 11.49
68 | CCn1nc(C)cc1C(=O)NCCCc1cccnc1 | 7.13
69 | O=C1CC(C(=O)N2CCCC3(CCCCC3)C2)CCN1 (stereo not drawn) | 7.27

Row | SMILES | Inhibition [%]
70 | CCN(C)CCNC(=O)c1ccncc1I | 5.97
71 | O=C(c1ccco1)N1C[C@H](O)[C@@H](N2CCCCC2)C1 | 9.48
72 | CNC(=O)c1cnc(OCC(F)(F)F)c(Cl)c1 | 1.45
73 | CC(=O)N(C1CC1)C(C)c1ccccn1 (stereo not drawn) | 3.11
74 | O=C1NCCCCC1NS(=O)(=O)N1CCOCC1 (stereo not drawn) | 3.3
75 | CCn1cc(NC(=O)C(C)n2cccn2)cn1 (stereo not drawn) | 0.68
76 | CN(c1cccc(C(N)=O)c1)S(=O)(=O)c1ccccc1 | 7.68
77 | COc1cccc(NC(=O)NCC2CCN(C)CC2)c1 | 9.08
78 | Cc1cnccc1CN | 5.52
79 | CN(Cc1nc(-c2ccc(F)cc2)cs1)CC(O)CO (stereo not drawn) | 8.94
80 | CC(C)CN1CC(CN)OC1=O (stereo not drawn) | 2.13
81 | O=C(CCN1CCc2[nH]cnc2C1)NCc1cccs1 | -3.55
82 | CCNS(=O)(=O)C1CCN(Cc2cc(F)cc(F)c2)C1 (stereo not drawn) | -0.23
83 | C1CC(C2CCOC2)CCN1 (stereo not drawn) | 9.96
84 | CCS(=O)(=O)CCN(C)CCOc1cccc(C#N)c1 | 3.26
85 | CC(N)c1nc2ccccc2n1C (stereo not drawn) | -1.51
86 | CCC(=O)NCCc1noc(COC)n1 | 8.83
87 | CCOc1cccc(C(C)NC(=O)CNC(C)=O)c1 (stereo not drawn) | 8.25
88 | CCC(=O)N1CCN(C(=O)CC2CCCCC2)CC1 | 6.05
89 | CC1Cc2ccccc2N1CCN (stereo not drawn) | 14.26
90 | O=C1Nc2ccccc2C1C1CCNCC1 (stereo not drawn) | 10.09
91 | Cc1cc(C)cc(OCC(=O)N2CCN[C@H](C)C2)c1 | 8.4
92 | CC1=C(c2ccco2)CN(CC(N)=O)CC1 | 3.95

Row | SMILES | Inhibition [%]
93 | O=C(Nc1cncc(Br)c1Cl)N1CCC(O)C1 (stereo not drawn) | -0.64
94 | NCc1cccc(N2CC=CC2)c1 | 6.5
95 | O=C(CCN1CCOCC1)Nc1cccc(Cl)c1 | 5.94
96 | O=C(Cn1ccnc1)Nc1ccc(OC(F)F)cc1 | 8
97 | CNC(=O)CSc1nnc(C2CC2)n1C | 5.97
98 | CC(=O)c1c(C)[nH]c(C(=O)OCC(=O)N(C)C)c1C | 5.39
99 | NCc1ccc(-c2ccccc2)o1 | 16.01
100 | CC(C)CCNC(=O)Nc1c[nH]c(=O)[nH]c1=O | 6.3
101 | CCCNC(=O)Cn1ccnc1SC | 10.93
102 | CNC(=O)c1cccc(CN)n1 | 9.63
103 | CN(C)[C@H]1CN(C(=O)c2ccncc2)C[C@@H]1C1CC1 | 10.19
104 | CCn1cnnc1CC1CCCNC1 (stereo not drawn) | 9.33
105 | Cc1ccc(OC2CCN(C(=O)[C@@H](C)N)CC2)cc1 | 3.78
106 | CN[C@@H](C)C(=O)N1CC(Oc2ccccc2OC)C1 | -2.39
107 | CC(C)NC(=O)C(C)N (stereo not drawn) | 9.53
108 | NC(c1ccc(Cl)cc1)c1ncon1 (stereo not drawn) | 6.75
109 | O=C(Cn1ccc(=O)[nH]c1=O)NCc1cccnc1 | 6.41
110 | CCOc1cc(C)ccc1CN | 7.86
111 | c1ncn(-c2ccc(NCC3CCOCC3)cc2)n1 | 5.37
112 | Cc1nn(C)c2nc(NCCC(=O)N3CCCC3)sc12 | 3.37
113 | CNC(=O)[C@H]1CC[C@H](CNC(=O)c2cn[nH]c2)CC1 | 6.17
114 | CC(C)C(=O)N1CCC(N)C1 (stereo not drawn) | 3.38
115 | Cc1nc(CN(C)C(=O)NCc2ccccc2)no1 | 6.9

Row | SMILES | Inhibition [%]
116 | CC(C)(C)OC(=O)N1CC(O)C1 | 5.37
117 | COC(=O)c1ccc(NC(=O)N2CCOC(C)C2)cc1 (stereo not drawn) | 6.27
118 | CSc1ccc(OCCN(C)CC(N)=O)cc1 | 7.33
119 | CCOC(=O)c1csc(CNC(=O)c2ccc(C)o2)n1 | 0.25
120 | CN(CCN1CCCC1=O)C(=O)c1ccc(Br)cc1O | 1.38
121 | CN[C@@H](CC(C)C)C(=O)NCCCc1csc(N)n1 | -8.08
122 | COCC(=O)N1CCN(Cc2csc(C)n2)CC1 | 2.61
123 | CCC(NC(=O)C1CC1)(C(N)=O)C(C)C (stereo not drawn) | 2.37
124 | Cc1cccc(NC(=O)C2COCCO2)c1 (stereo not drawn) | 1.93
125 | CC(=O)N1CCCC(C(=O)NCCc2nnc(C)s2)C1 (stereo not drawn) | 6.35
126 | O=C(OCCC1CCCO1)c1ccncc1 (stereo not drawn) | -0.58
127 | O=C(CCC(F)(F)F)N[C@H]1CCCNC1 | 10.33
128 | CC(=O)N(C)CC(=O)Nc1ccccc1N1CCCC1 | 8.57
129 | CN(C)c1nccc(N(C)CCn2cccn2)n1 | 7.7
130 | CCN(C(=O)c1ccc(-c2ccco2)[nH]c1=O)C1CC1 | 3.27
131 | COCC(=O)Nc1ccc(OCc2ccccn2)cc1 | 4.72
132 | COc1ccc(OCCN2CCNCC2)cc1 | 8.28
133 | CC(=O)NC(C(=O)N1CCSCC1)C(C)C (stereo not drawn) | 3.97

— ChEMBL document CHEMBL4513160, “CO-ADD screening of MMV (CH) - Small Polar Library”
